# Test results: PubChem BioAssay (NCI)
# This is part of a sample that, as a whole, favours compounds with a hit. Of some 83,000 tested, about 20% had one in any assay.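 Testing used 96-well plates and a 48-hour single-concentration exposure. Example: -40 means 40% of the starting cells died.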 Values without a mark were called inactive. Activity calls are given as the source filed them. The calls were made as follows: active = growth percent below 10; inactive = the rest.
# How the values were obtained:
# Test in all cases: NCI-60 one-dose screen, 48 h (100 = growth as untreated, 0 = no growth, -100 = all killed)
# Settings in all cases: 10 µM unless noted
# DU-145 prostate = test system: DU-145 prostate
# K-562 leukemia = test system: K-562 leukemia
# MALME-3M melanoma = test system: MALME-3M melanoma
# MDA-MB-231 breast = test system: MDA-MB-231 breast
# RXF 393 renal = test system: RXF 393 renal
# SF-268 CNS = test system: SF-268 CNS
# SF-295 CNS = test system: SF-295 CNS
# SF-539 CNS = test system: SF-539 CNS
# UACC-257 melanoma = test system: UACC-257 melanoma
# M14 melanoma = test system: M14 melanoma
# HCT-15 colon = test system: HCT-15 colon
# HT29 colon = test system: HT29 colon
# SNB-75 CNS = test system: SNB-75 CNS
# SNB-19 CNS = test system: SNB-19 CNS
# U251 CNS = test system: U251 CNS
# PC-3 prostate = test system: PC-3 prostate
# SK-MEL-5 melanoma = test system: SK-MEL-5 melanoma
# UACC-62 melanoma = test system: UACC-62 melanoma
# LOX IMVI melanoma = test system: LOX IMVI melanoma
# SK-MEL-28 melanoma = test system: SK-MEL-28 melanoma
Compound,growth (DU-145 prostate),growth (K-562 leukemia),growth (MALME-3M melanoma),growth (MDA-MB-231 breast),growth (RXF 393 renal),growth (SF-268 CNS),growth (SF-295 CNS),growth (SF-539 CNS),growth (UACC-257 melanoma),growth (M14 melanoma),growth (HCT-15 colon),growth (HT29 colon),growth (SNB-75 CNS),growth (SNB-19 CNS),growth (U251 CNS),growth (PC-3 prostate),growth (SK-MEL-5 melanoma),growth (UACC-62 melanoma),growth (LOX IMVI melanoma),growth (SK-MEL-28 melanoma)
Cc1ccc(CNc2c3ccccc3nc3cc(NC(=O)CCN4CCCC4)ccc23)cc1,-67.9% (active),-30.3% (active),-94% (active),-7.47% (active),1.55% (active),15.1%,36.7%,16.7%,24.1%,-88% (active),7.15% (active),0.938% (active),4.1% (active),17.8%,-55.3% (active),-0.231% (active),42.3%,36.1%,-86.4% (active),53.6%
c1ccc(-c2c(-c3ccccc3)[n+](Cc3ccc4ccccc4c3)c(-c3cccc4ccccc34)n2Cc2ccc3ccccc3c2)cc1,-51.3% (active),-3.62% (active),-87.9% (active),-70.5% (active),-94.3% (active),-38.9% (active),-86% (active),-83.5% (active),-42.5% (active),-63.5% (active),-52.9% (active),-49.7% (active),-57.9% (active),-68.9% (active),-94.9% (active),-60.8% (active),-98.4% (active),-64.8% (active),-98.9% (active),-71.8% (active)
CCCCCN1C=C/C(=C\C(=O)N2CCCc3ccccc32)c2ccccc21,94.1%,54.1%,86%,97%,99.5%,87.2%,85.7%,97.2%,89.8%,100%,102%,73.2%,108%,93.9%,87.6%,86.7%,92.7%,75.2%,87.3%,104%
O=C(N/N=C/c1ccc(Oc2ccccc2)cc1)c1cnn2c1NC(c1ccccc1)C2 (stereo not given),49.2%,46.4%,20.5%,72.8%,71.5%,64.5%,18.6%,37.5%,59.8%,46.2%,33.9%,65.8%,76.8%,61%,48.1%,46.7%,41.5%,6.85% (active),57.2%,56.2%
COc1ccc(C/C(=C(\C)c2ccc(OCCN3CCCC3)cc2)c2ccc(OCCN3CCCC3)cc2)cc1,70%,-64.1% (active),47.1%,17.8%,55.7%,69.9%,34.2%,29.9%,63.9%,-64.8% (active),11.9%,-58.1% (active),83.2%,72.6%,-39.7% (active),50.9%,-48.8% (active),-55.6% (active),-92.5% (active),-86.9% (active)
O=C(Cc1ccc(/C=C/C(=O)c2nccs2)cc1)Nc1ccccc1,105%,23.3%,98.4%,94.8%,103%,95%,97.1%,99.9%,88.6%,93.1%,78.4%,72.7%,108%,84.8%,47.7%,91.7%,88.8%,83.9%,72.4%,105%
CNC(=O)c1cccc(Cn2nc(C)c(NC(=O)c3ccc(COc4ccc(C(F)(F)F)cc4C)cc3)c2C)c1,58.9%,23.3%,77.5%,79.4%,70.4%,61.9%,27.9%,71.7%,8.63% (active),41.6%,55%,44.4%,82.2%,46.8%,44.4%,40.1%,-16.8% (active),57%,58%,63.9%
Oc1ccc(C(c2ccc(O)cc2)c2ccc(Br)cn2)cc1,47.4%,73.5%,99.3%,83%,-22% (active),104%,-17.1% (active),84.9%,91.3%,78.8%,15.6%,70.5%,-10.3% (active),66.9%,86.9%,-17.1% (active),85.5%,38.9%,-12.2% (active),109%
COc1cc(/C=N/O)nc(-c2ccccn2)c1,24.7%,11.6%,6.48% (active),26.5%,21.2%,6.74% (active),14.8%,4.89% (active),5.15% (active),6.86% (active),26.7%,32.6%,43%,23.1%,21.3%,49.5%,-22.1% (active),4.54% (active),3.54% (active),18.2%
COc1cc(C2C3CC4CCCC[C@H]4N3[C@@]3(C(=O)Nc4cc(Cl)ccc43)C2C(=O)c2nc3ccccc3[nH]2)cc(OC)c1OC (stereo not given in full),80.5%,40.5%,56.6%,76.8%,51.1%,67.3%,45.5%,70.1%,61.6%,52%,43.3%,35.6%,78.8%,72.5%,56.7%,43.7%,64.6%,57.5%,58.8%,82.4%
Cc1c(C(=O)NCCC(=O)NO)sc2ncnc(Nc3ccc(NC(=O)Nc4cccc(C(F)(F)F)c4)cc3)c12,105%,104%,112%,105%,104%,93.4%,91.8%,79%,108%,107%,101%,110%,78.8%,93.6%,80.2%,100%,97.1%,99.6%,94.5%,110%
O=C(Cn1c[n+](CC(=O)c2ccc([N+](=O)[O-])cc2)c2ccccc21)Nc1cccc2cccnc12,85.1%,38.2%,81.4%,50.5%,97.6%,65.1%,101%,87.8%,48.6%,78.4%,101%,40.4%,29.8%,37.5%,63.7%,38.9%,95.8%,69.1%,86.3%,78.7%
COc1cccc(-c2cc(C(=O)Nc3ccc(/C=C/c4ccc(OC5CCN(C)CC5)cc4)cc3)ccc2OC)c1,-64.9% (active),-47.9% (active),51.3%,-60.5% (active),28.9%,-30.8% (active),-63% (active),8.18% (active),83.7%,-21.8% (active),-61.8% (active),-60.1% (active),-50.3% (active),-11.1% (active),-92.6% (active),8.53% (active),96%,69.6%,-86.9% (active),41.7%
NC(=NCc1ccccc1)C(N=Nc1ccccc1)C(=O)NCc1ccccc1 (stereo not given),94.4%,25.2%,133%,68.3%,72.6%,53.5%,53.9%,50.3%,95.4%,82.9%,49.1%,18.3%,96.9%,63.4%,26.7%,62.7%,103%,76.6%,42.7%,106%
N#CC(C#N)=Cc1cc2ccccc2nc1Oc1ccc(C(F)(F)F)cc1,99.1%,64.5%,98.8%,84.5%,92.3%,84.4%,92.2%,96.9%,106%,92.8%,85.1%,100%,84.2%,93.2%,91.2%,51.5%,94.7%,78.4%,76.4%,104%
